Shown are actives, neighbours in structure and some others; about 2.1% of the full set was active somewhere.
EP2 mod: EP2 receptor (human) modulation | EP2-expressing cells, cAMP HTRF FRET, PGE2 co-stimulation | P43116 | AID 940 | induction, % at 25 µM | 260,000 compounds, 0.83% hits;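 active = compounds whose cAMP rise, as percent of the full-agonist control response, exceeds 60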;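 also: rat C6 glioma line stably carrying human EP2 under a CMV promoter; the protocol text gives 20 µM as final concentration; 100% = response of wells given 1 µM PGE2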
Target sequence (P43116 whole entry, looked up): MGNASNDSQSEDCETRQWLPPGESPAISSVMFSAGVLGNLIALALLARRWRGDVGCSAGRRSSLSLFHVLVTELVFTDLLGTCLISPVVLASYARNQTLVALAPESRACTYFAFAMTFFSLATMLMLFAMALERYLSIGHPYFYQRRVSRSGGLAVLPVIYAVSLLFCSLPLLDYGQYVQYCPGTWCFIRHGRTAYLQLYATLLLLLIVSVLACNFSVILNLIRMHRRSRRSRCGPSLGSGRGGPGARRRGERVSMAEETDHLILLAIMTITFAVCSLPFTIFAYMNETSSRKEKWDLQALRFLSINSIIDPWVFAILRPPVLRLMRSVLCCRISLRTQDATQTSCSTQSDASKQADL
CHT allo act: allosterically activates the human high affinity choline transporter | Q9GZV3 | CHT-expressing cells, membrane potential dye, choline EC20; hits give high values; LV-AA mutant CHT in HEK293 cells | B-score at 10 µM | 310,000 compounds, 0.49% hits;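 active = initial fluorescence not abnormally high and integrated response B-score, plate-corrected, over 3 SD above library mean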
PGE2 EP2 inh: blocks the human prostaglandin E2 receptor EP2; inhibition, % at 25 µM; C6 glioma cells expressing human EP2, cAMP TR-FRET; cells stimulated with saturating PGE2; 260,000 compounds, 0.52% hits;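 active = percent inhibition above 40 after rounding to a whole number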;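 also: rat C6 glioma host cells with rolipram phosphodiesterase inhibitor present; the protocol text gives 20 µM as final concentration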
CHT inh: inhibitors of human choline transporter CHT; B-score at 10 µM; CHT-expressing cells, membrane potential dye, choline response; hits give low values; AID 488975; Q9GZV3; 310,000 compounds, 0.86% hits;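 active = B-score over 3 SD under the library average, and starting fluorescence ratio not unusually high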;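 also: choline stimulus applied at its EC90 after an EC20 pre-addition; B-score computed on integrated fluorescence ratio after choline addition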
The depositor's hits bear a star; i = inactive; nt = no result shown; ! = a repeat was not active.

SMILES	EP2 mod	CHT allo act	PGE2 EP2 inh	CHT inh
CCC(CC)N1CCN(Cc2cc(OC)c(OC)c(OC)c2)CC1	-28	nt	4	nt
CC/C(=C\C=C\[C@@H]1C=C[C@@H]2CCC[C@H]2[C@@H]1C(=O)c1ccc[nH]1)[C@@H]1O[C@@H]([C@@H](C)C(=O)O)CC[C@@H]1C	26	i	6	-5.5*
CN1CCc2cc3c(c4c2C1Cc1ccccc1-4)OCO3 (stereo unspecified)	nt	i	nt	i
Cc1ccc(C2=CCN(CC(=O)Nc3ccc4c(c3)OCO4)CC2)o1	-117	nt	13	nt
CC(=O)Nc1cccc(NC(=O)CN2C3CCC2CC(O)(c2nccn2C)C3)c1 (stereo unspecified)	-18	nt	nt	nt
CC[C@@H]1[C@@H]2Cc3ccc(O)cc3[C@@]1(CC)CCN2C	14	nt	52*	nt
NS(=O)(=O)c1ccc(-c2ccc(C=C3C(=O)NC(=S)NC3=O)o2)cc1	nt	i	nt	i
CCCN1CCc2cc(O)cc3c2[C@H]1Cc1ccc(O)c(O)c1-3	9	i	77*!	i
C[C@H](Br)CN(C[C@H](C)Br)c1ccc2c(c1)Cc1ccccc1-2	-27	nt	57*	nt
NC(Cc1ccccc1)c1ccc2c(c1)OCCO2 (stereo unspecified)	-69	nt	11	nt
CCCCCc1nc2c(c(=O)c3ccccc3n2C)c(=O)n1C1CCCCCC1	-14	i	121*	i
O=[N+]([O-])c1ccc(N2CCNCC2)cc1NC1CC1	6	6.4*	nt	i
CO[C@H]1[C@H](O)[C@@H](O[C@@H]2[C@@H](Oc3cccc4c(O)c5c(=O)oc6ccc(C)c7c(=O)oc(c34)c5c67)O[C@@H](C)[C@H](O)[C@H]2O)O[C@@H](C)[C@@H]1O	8	nt	44*	nt
Cc1ccccc1C(=O)NC(Oc1ccccc1)C(Cl)(Cl)Cl (stereo unspecified)	63*	i	5	i
O=C(Nc1ccccc1)c1c(O)c2c(n(Cc3ccco3)c1=O)CCCC2	65*	i	4	i
CCc1ncc(CN2C3CCC2CC(O)(c2ccc(F)cc2)C3)cn1 (stereo unspecified)	-56	nt	12	nt
C[C@@H](Cc1ccc(Cl)cc1Cl)NO	20	nt	32	nt
Cc1oc2c(c1CC(=O)N(CCN(C)C)Cc1ccc(F)cc1)C(=O)CC(C)(C)C2	-60	nt	11	nt
Cc1cc2c(C(C)C)c(O)c(O)c(C=O)c2c(O)c1-c1c(C)cc2c(C(C)C)c(O)c(O)c(C=O)c2c1O	7	nt	47*!	nt
COc1cc2c3cc1Oc1c(O)c(OC)cc4c1[C@@H](Cc1ccc(cc1)Oc1cc(ccc1O)C[C@@H]3N(C)CC2)N(C)CC4	-7	nt	48*	nt
CN[C@H]1C[C@H]2O[C@@](C)([C@H]1OC)n1c3ccccc3c3c4c(c5c6ccccc6n2c5c31)C(=O)NC4	11	i	24	-5.3*
CCCC(=O)NC(Oc1ccc(C(C)=O)cc1)C(Cl)(Cl)Cl (stereo unspecified)	-10	i	6	i
O=C(CN1C2CCC1CC(O)(c1cccnc1)C2)OC1CCCCC1 (stereo unspecified)	-30	nt	9	nt
CN1CCN(C(=O)COc2cccc3ccccc23)CC1	-52	nt	16	nt
Nc1ccccc1O.O.O=C(O)[C@H]1[O][Sb][O][C@H]1C(=O)O	-4	nt	54*	nt
SMILES	EP2 mod	CHT allo act	PGE2 EP2 inh	CHT inh
Cc1cccc(Nc2nc(CC(=O)N(C)CCN3CCCCC3)cs2)c1	-29	nt	2	nt
CCc1cc2c(N3CCN(C)CC3)ncnc2s1	6	i	15	i
COc1cc2c(c(OC)c1OC)-c1ccc(O)cc1[C@@H](NC(C)=O)CC2	nt	8*	nt	i
Cn1ccnc1C1(O)CC2CCC(C1)N2CC(=O)NCC1CCCO1 (stereo unspecified)	17	nt	nt	nt
COc1ccc(C[C@@H]2C(=O)N[C@H](C)C(=O)N(C)[C@@H]3C(=O)N(C)[C@@H](Cc4ccc(O)c(c4)Oc4ccc(cc4)[C@H]3O)C(=O)N[C@@H](C)C(=O)N[C@H](C)C(=O)N2C)cc1	27	nt	43*	nt
CC(c1ccc(F)cc1)n1cc(C(=O)NC2CCCC2)nn1 (stereo unspecified)	-17	nt	17	nt
Cc1ccc(S(=O)ON2CCC(C(=O)O)(c3ccccc3)CC2)cc1 (stereo unspecified)	20	nt	45*	nt
COc1ccc(-n2c(/C=C3\C(=O)Nc4ccccc43)nc3ccccc3c2=O)cc1	-27	i	3	i
CC(=O)N1CCCc2cc(C(O)CN3CC=C(c4ccc(F)cc4)CC3)ccc21 (stereo unspecified)	-60	nt	10	nt
Oc1ccc2c3c1O[C@H]1c4[nH]c5ccccc5c4C[C@@]4(O)C(C2)N(CC2CC2)CCC314 (stereo partly specified)	12	nt	13	nt
c1ccc2c([C@@H]3CCN(CCN4CCOCC4)C3)c[nH]c2c1	13	nt	53*	nt
CC1=C2C(=O)[C@H]3[C@@H](CC=C4C[C@@H](O)CC[C@@]43C)[C@@H]2CC[C@@]12O[C@@H]1C[C@H](C)CN[C@H]1[C@@H]2C	19	nt	41*	nt
CN1CCc2nc3sc(C(=O)NC4CC4)c(N)c3cc2C1	-11	i	4	i
COc1cc2c(cc1O)[C@@H]1Cc3ccc(OC)c(O)c3CN1CC2	nt	i	nt	i
Cc1cccc(NP(=O)(Oc2ccccc2F)Oc2ccccc2F)c1C	65*	i	7	i
N#CC1=C(N)Oc2c(c(=O)oc3ccccc23)C1c1ccc(OCC(N)=O)cc1 (stereo unspecified)	-17	nt	12	nt
N=C1c2ccccc2CN1CC(=O)c1ccccc1	-5	i	4	i
O=C(O)[C@@H](O)[C@@H](O)[C@@H]1[O][Sb][O][C@@H]1CO	10	nt	51*	nt
C=C(C)CN1CC[C@]23c4c5ccc(O)c4O[C@H]2c2[nH]c4ccccc4c2C[C@@]3(O)C1C5	nt	i	9	-5.3*
CN(CCC(=O)O)C1=Nc2ccc(Cl)cc2C(c2ccccc2)=[N+]([O-])C1	14	nt	50*	nt
O=C(O)c1cc(N=Nc2ccc([As](=O)(O)O)cc2)ccc1O	33	nt	43*	nt
CCCC(=O)N(C)C1=Nc2ccc(Cl)cc2C(c2ccccc2)=[N+]([O-])C1	9	i	4	i
CCC1CCCCN1C(=O)CN1C2CCC1CC(O)(c1ccccn1)C2 (stereo unspecified)	-16	nt	nt	nt
CN1CCc2cc(O)cc3c2[C@H]1Cc1ccc(O)c(O)c1-3	13	i	102*!	i
CN(C)CCN(Cc1ccccc1F)C(=O)Cc1nc2ccccc2[nH]1	-29	nt	9	nt
O=C(COc1ccccc1)N1CCN(Cc2c[nH]c3ccccc23)CC1	-21	i	14	i
C[C@@H]1[C@H]2C=C[C@@H]1[C@H](c1c3ccc(=O)c(O)c-3oc3c(O)c(O)ccc13)[C@@H]2C(=O)O	-10	nt	45*	nt
Cc1cc(NCCN)nc2ccccc12	-50	11*	12	i
COc1cccc(CN2CCN(C(=O)COc3ccccc3)[C@@H](C)C2)c1	-93	nt	nt	nt
